CBFb RUNX1 block – CBF-beta/RUNX1 interaction disruption; Q01196+Q13951; AlphaScreen CBFb-His/RUNX1-biotin binding, biochemical; Potency, µM (titrated, usually from 59.8 µM), inactives show top-dose activity, negative = inhibition, hits mostly inhibitors; 230,000 tested, under 10 active; note: % of control where 0% means no effect
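AlphaScreen proximity signal reports loss of binding between His-tagged CBF-beta and biotin-labelled RUNX1, each at 30 nM. Proteins are pre-associated for 20 minutes, compounds added for 15 minutes, then beads for 90 minutes, all at ambient temperature.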
TRHR enhancer-1 – allosterically enhances the human TRH receptor. TRHR cells, fluo-8 calcium fluorescence, EC20 TRH enhancement. P34981. enhancement, % at 2 µM. AID 493056. 360,000 compounds, 0.66% hits; in the data active = enhancement above about 30%; note: 0% is about no effect
Target sequence (P34981 whole entry, looked up): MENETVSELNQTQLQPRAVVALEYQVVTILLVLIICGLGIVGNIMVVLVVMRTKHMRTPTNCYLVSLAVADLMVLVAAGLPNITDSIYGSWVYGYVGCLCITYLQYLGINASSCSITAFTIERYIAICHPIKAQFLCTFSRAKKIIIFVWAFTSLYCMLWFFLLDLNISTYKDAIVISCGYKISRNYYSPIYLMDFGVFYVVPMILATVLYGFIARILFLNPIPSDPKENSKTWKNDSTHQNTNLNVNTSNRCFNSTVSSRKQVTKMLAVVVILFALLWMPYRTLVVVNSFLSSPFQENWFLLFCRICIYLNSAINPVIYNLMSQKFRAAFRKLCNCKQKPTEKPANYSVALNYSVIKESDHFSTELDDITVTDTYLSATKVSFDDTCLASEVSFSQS
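TRHR-expressing cells loaded with fluo-8 calcium dye were read kinetically (ex 480/em 530) during compound addition, then stimulated with an EC20 of TRH (10 nM final). Enhancement of the Gq-mediated intracellular calcium response was scored.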
MBNL1-CUG inh – MBNL1-poly(CUG) RNA binding inhibition | TR-FRET MBNL1-His/biotin-(CUG)12 binding, 665/545 ratio | 280,000 compounds, 0.036% hits | Q9NR56 | AID 2675 | Potency, µM (series often up to 57.5 µM), inactives show top-dose activity change, negative = inhibition, usual class: inhibitors; active = well fitted inhibition curve with a large enough effect in the signal ratio, with a control signal flat, not every such curve was filed as active; inconclusive = small, poorly fitted or top-dose-only effect, or effect the other way, or a change in a side signal; inactive = no such curve, though single readings can be large or run the other way; the % refers to the signal ratio; note: potency is the fitted concentration of half-maximal effect; % is set by controls: 0 for no effect and ±100 for the full control effect
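TR-FRET readout: Ex 340 nm, 665/545 nm emission ratio, normalized to buffer-only (basal) and MBNL1-(CUG)12 controls. Complex of MBNL1-His with Biotin-(CUG)12, compounds 92 nM–58 uM, incubated 60 min at room temperature.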
Epigenetic derep – derepresses silenced GFP reporter in murine cells; 280,000 compounds, 0.2% hits; murine LDR cells, GFP reporter derepression, 30 h; Potency, µM (titrated, usually from 53.9 µM), inactives show at the highest dose GFP activation, most hits filed as activators; AID 1865; note: potency is the fitted concentration of half-maximal effect; % of control where 0% means no effect; nearly all actives have a fitted effect of over 60% in size
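Readout is the number of GFP-expressing murine LDR cells, counted by cytometry following washing. Cells were treated with compound for 30 h at 37 C; the stably integrated CMV-GFP locus is normally silent.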
IL-2 act – activates IL-2 in a cell-based reporter assay. 360,000 compounds, 0.065% hits. IL-2 activation reporter assay, cell-based qHTS; stimulated with anti-CD3/CD4/CD28 beads; in transgenic mouse T cells. activation, % (series mostly up to about 46 µM); in the data active = activation above about 50%; inconclusive = mostly about 30% to 49%; note: 0% is about no effect
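EGFP and DsRed fluorescence is measured by plate cytometry in unstimulated transgenic mouse T cells exposed to compound for 60 minutes, then stimulated 18 hours at 37 degrees C with anti-CD3/anti-CD4 beads plus anti-CD28.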
TRHR agonist-1 – agonists of human TRH receptor; activation, % at 2 µM; AID 493084; 360,000 compounds, 0.18% hits; TRHR cells, calcium flux fluo-8, FDSS agonist mode; P34981; in the data active = activation above about 30%; note: 0% is about no effect
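Agonist-mode FDSS calcium read (Ex 480/Em 530, 1 s cycles) in 1536-well TRHR cells with fluo-8 dye, after 10-cycle baseline and 23 nL compound addition; TRH at EC20 (10 nM final) added afterwards for the enhancer phase.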
TRHR enhancer-2 – human TRH receptor allosteric enhancement confirmation; activity change, negative = inhibition, % at 46.1 µM; AID 493076; shares compounds with TRHR enhancer-1; TRH receptor cell assay, enhancer confirmation qHTS; 970 tested, under 10 active;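 note: compound effect scored on response to added TRH at EC20 of 10 nM; 0% is about no effect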
TRHR agonist-2 – human TRH receptor agonism confirmation. shares compounds with TRHR enhancer-1. TRHR-expressing cells, agonist activation read-out. Potency, µM (titrated, usually from 46.1 µM), without a hit: at the top dose activation, usual class: activators. 970 compounds, 8% hits. AID 493078; note: potency is the fitted concentration of half-maximal effect; 0% is about no effect; nearly all actives have a fitted effect of over 75% in size
* = called active by the depositor; ? = inconclusive; . = not tested or not shown. The list is not random: actives were taken first. Their share in the collection is about 0.88%. Unless noted, calls come from the whole dose curve; as a rule, active = well fitted curve in the direction sought with a large enough effect; inconclusive = small, poorly fitted or top-dose-only effect, or another doubt; inactive = no such curve, though single readings can be large; an effect the other way counts as inactive or inconclusive.

SMILES	CBFb RUNX1 block	TRHR enhancer-1	MBNL1-CUG inh	Epigenetic derep	IL-2 act	TRHR agonist-1	TRHR enhancer-2	TRHR agonist-2
CC(C)CCN(Cc1ccco1)C(=O)c1cc2c(s1)-c1ccccc1OC2	.	2	.	1%	.	1	.	.
O=c1oc2c(CN3CCN(CCO)CC3)c(O)ccc2cc1-c1ccccn1	-3%	-3	?	-3%	0	33*	3	?
Cc1ccc(C)c(N2CCN(C(=O)c3cnn(C(C)(C)C)c3C3CCN(C(=O)OC(C)(C)C)CC3)CC2)c1	.	-12	.	0%	.	17	.	.
CCOc1ccc(N(Cc2nnc3n2CCCCC3)C(=O)Nc2cccc(C)c2)cc1	1%	58*	-4%	-9%	0	0	-5	1%
COc1cc2c3nnc(-c4ccccc4)c-3cn(Cc3ccc(F)cc3)c2cc1OC	1%	5	?	?	12	1	.	.
Clc1cccc(Cl)c1CSc1nnc(-c2ccncc2)s1	-3%	3	.	-1%	0	25	0	?
COc1ccc(Cl)cc1NC(=O)NCCn1c(=O)oc2ccc(C)cc21	.	-10	.	-3%	.	-1	.	.
O=C(c1cn(CC(=O)N2CCCCC2)c2ccccc12)C1CC1	9%	51*	-1%	-1%	-1	0	-2	-1%
O=C(NCCc1ccccc1)C1CCCN1S(=O)(=O)c1cccc2nsnc12 (stereo unspecified)	.	-2	?	.	-2	0	.	.
O=C(NN1C(=O)/C(=C/c2ccc(O)c(O)c2)SC1=S)c1ccccc1	.	10	?	.	4	29	?	?
CN(C(=O)COC(=O)c1c2c(nc3ccccc13)/C(=C/c1cccc([N+](=O)[O-])c1)CCC2)C1CCS(=O)(=O)C1 (stereo unspecified)	-16%	3	17%	1%	-2	1	.	.
CN1CCC(=NNC(=O)CSc2ccc(Cl)cc2)CC1	2%	44*	0%	-2%	6	0	-5	0%
Nc1ccc(/C=C/C(=O)c2cccs2)cc1	10%	-15	-1%	1%	4	52*	?	21µM*
O=C(CCN1C(=O)C2CCCCC2C1=O)N1CCN(S(=O)(=O)c2ccccc2)CC1 (stereo unspecified)	.	41*	.	.	-4	0	4	-1%
Cc1ccc(NC(=O)Nc2ccc(F)c(Cl)c2)cc1	8%	-2	0%	-1%	0	1	.	.
COc1ccccc1C(=O)NNC(=S)NC(=O)c1sc2ccccc2c1Cl	-11%	6	.	2%	-1	11	.	.
Cc1cc(=O)n(Cc2ccc(F)cc2Cl)c2c1c(C)nn2C	.	0	.	0%	.	0	.	.
CC(C)Cc1ccc(S(=O)(=O)Nc2cccnc2)cc1	.	58*	-1%	.	0	0	-6	1%
Cc1ccc(S(=O)(=O)N2CCN(CC(=O)Nc3ccc4c(c3)CCC4)CC2)cc1C	10%	44*	0%	-2%	-3	0	-2	4%
NC(=O)c1cc2ccccc2o/c1=N/NC(=O)c1cccs1	8%	-9	?	10%	0	-2	.	.
Cc1ccccc1OCC(=O)NCc1ccccc1	4%	0	-7%	-1%	-2	-1	.	.
COc1ccc(N=C2O/C(=C/c3sc(=S)n(CC4CCCO4)c3O)N=C2C#N)cc1 (stereo unspecified)	-8%	43*	.	5%	1	2	-3	4%
C/C=C/C(=O)[C@@H](C)[C@@H](/C=C/C[Si](C)(C)C)c1ccccc1	-6%	.	.	.	.	.	.	.
CCCC(=O)NC1C2CC3CC(C2)CC1C3 (stereo unspecified)	8%	51*	4%	-2%	0	1	-1	0%
Cn1c(O)c(N=NC(=N)N)c2ccccc21	-2%	66*	.	0%	0	1	-2	-1%
SMILES	CBFb RUNX1 block	TRHR enhancer-1	MBNL1-CUG inh	Epigenetic derep	IL-2 act	TRHR agonist-1	TRHR enhancer-2	TRHR agonist-2
CC1CCN(CCCn2c(=S)[nH]c3c(sc4ccccc43)c2=O)CC1	15%	17	7%	1%	-1	0	.	.
Cc1ccccc1N1CCN(c2ccc(NC(=O)C3CCCCC3C(=O)O)cc2)CC1 (stereo unspecified)	-4%	42*	2%	-1%	1	1	-3	4%
O=C(NCC1CCCO1)c1ccc(NC(=O)c2cccc(Br)c2)cc1 (stereo unspecified)	.	8	1%	.	1	0	.	.
COc1ccccc1NC(=O)CN(c1ccccc1C)S(C)(=O)=O	.	-2	-3%	.	0	0	.	.
CN1C(=O)c2cccc3c(S(=O)(=O)Nc4ccccn4)ccc1c23	11%	0	?	0%	-4	0	.	.
Cc1[nH]nc2c1C1(C(=O)Nc3ccc([N+](=O)[O-])cc31)C(C#N)=C(N)O2 (stereo unspecified)	6%	116*	25%	1%	-4	1	3	4%
CCSc1ccccc1C(=O)N1CCN(c2ccccc2F)CC1	0%	42*	-3%	0%	-1	0	6	-1%
CCOc1ccc(CN(C(=O)/C=C/c2ccco2)C2CCS(=O)(=O)C2)cc1 (stereo unspecified)	.	-8	9%	.	0	41*	1	1%
O=C(Nn1cnnc1)c1ccc(Cl)c(Cl)c1	.	-2	0%	.	0	0	.	.
Nc1[nH]c2cc([N+](=O)[O-])ccc2c1-c1ccccn1	.	-8	?	.	-2	31*	2	?
CC(C)CC(=O)c1c[nH]c(C(=O)N2CCN(Cc3ccccc3)CC2)c1	2%	-4	-8%	2%	-4	0	.	.
Cc1ccc(N2CCN(C(=O)c3cc(C(=O)c4ccccc4C)c[nH]3)CC2)c(C)c1	-12%	86*	-2%	-1%	0	-1	1	0%
CC1=C(c2ccc(C)c(C)c2)S(=O)(=O)N(Cc2ccc(C(=O)NCc3ccc(C)cc3)cc2)C1=O	.	2	.	0%	.	0	.	.
COc1ccc(CNC(=O)CN(C(=O)CCC(=O)Nc2ccccn2)c2cccc(C)c2)cc1	-10%	44*	-9%	-1%	-3	0	7	6%
Cc1ccc(S(=O)(=O)NCC(Nc2cccc(Cl)c2)c2ccccc2)cc1 (stereo unspecified)	.	10	.	8%	.	1	.	.
Cn1c(O)c(/C=N/NC(=O)c2cc3ccccc3cc2O)c2ccccc21	.	3	9%	.	4	46*	0	13µM*
O=C(NC(=S)Nc1cccc2c(O)cccc12)c1ccccc1[N+](=O)[O-]	.	50*	11%	.	2	0	-2	0%
